This passage reports activity score (inhibition) results from PubChem BioAssay AID651903 (Broad Institute, 2012).

Each structure is given as a SMILES string. In all, about 22,000 compounds went through this assay and about 1,100 (5%) were called active. This is one part of a sample in which actives are shown more often than they occur. A number with no mark means an inactive call. Rule as the data show it: active = activity score above about 55%; inconclusive = no clear call, values can overlap the other calls; inactive = below that.

This assay is described as follows: inhibitors of intracellular Trypanosoma cruzi, primary screen, cell-based, plate reader, single point, set 2 (AID 651903).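 Also: parasites and compound incubated about four days before reading; 0% = median of neutral control wells.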 As to conditions: intracellular Trypanosoma cruzi in host cells, at 5.01 µM, active compounds read high.
In the case of `C[C@@H]1CN([C@@H](C)CO)C(=O)c2cccc(NC(=O)c3ccc(-c4nccs4)cc3)c2O[C@H]1CN(C)Cc1ccc(Cl)c(Cl)c1`, the activity score (inhibition) is 85.3% (active).
Under `C[C@@H]1CN([C@H](C)CO)C(=O)Cc2cc(NC(=O)CCC(F)(F)F)ccc2O[C@@H]1CN(C)CC1CCCCC1` stands -9.63%; under `C[C@H](CO)N1C[C@H](C)[C@H](CN(C)C(=O)Nc2cccc3ccccc23)Oc2ncc(C#Cc3ccccc3)cc2C1=O`, 67.5% (active).
Under `C[C@@H]1CN([C@H](C)CO)C(=O)c2cc(NC(=O)Nc3ccc4c(c3)OCO4)ccc2O[C@@H]1CN(C)Cc1ccc(C(F)(F)F)cc1` stands 2.66%.
Under `C[C@H]1CN([C@@H](C)CO)C(=O)CCCn2nncc2CO[C@@H]1CN(C)S(=O)(=O)c1ccccc1C#N` stands -9.5%; under `Cc1cccc(S(=O)(=O)N(C)C[C@@H]2OCc3cnnn3CCCC(=O)N([C@H](C)CO)C[C@@H]2C)c1`, 5.66%.
For `C[C@@H]1CN([C@H](C)CO)C(=O)c2cccc(NC(=O)Nc3cccc4ccccc34)c2O[C@@H]1CN(C)C(=O)Nc1cccc2ccccc12`, the activity score (inhibition) is 4.54%.
`CNC[C@H]1Oc2c(NC(=O)C3CC3)cccc2C(=O)N([C@@H](C)CO)C[C@@H]1C`: the activity score (inhibition) is -26.9%.
Then `COc1ccc(S(=O)(=O)Nc2cccc3c2O[C@@H](CN(C)S(=O)(=O)c2ccc(F)cc2)[C@H](C)CN([C@H](C)CO)C3=O)cc1`, with -4.59%; and `C[C@H]1CN([C@@H](C)CO)C(=O)c2cccc(NC(=O)CCCCCC(=O)Nc3ccccc3N)c2O[C@@H]1CN(C)CC1CCCCC1`, with 81.9% (active).
`C[C@@H]1CN([C@@H](C)CO)C(=O)c2cccc(NC(=O)c3ccc(-c4nccs4)cc3)c2O[C@@H]1CN(C)S(=O)(=O)c1ccccc1`: the activity score (inhibition) was 24.8%.
Under `C[C@@H]1CN([C@@H](C)CO)C(=O)c2cccc(NC(=O)c3cnccn3)c2O[C@H]1CN(C)Cc1ccc(C(=O)O)cc1` stands 2.36%; under `C[C@H](CO)N1C[C@H](C)[C@H](CN(C)Cc2ccc(C(F)(F)F)cc2)Oc2ccc(NS(=O)(=O)c3ccc(Cl)cc3)cc2C1=O`, 60.9% (active).
Under `C[C@@H]1CN([C@@H](C)CO)C(=O)Cc2cc(NC(=O)Cc3ccccc3)ccc2O[C@@H]1CN(C)Cc1ccc2c(c1)OCO2` stands 32.2%; under `C[C@@H]1CN([C@@H](C)CO)C(=O)c2cc(NC(=O)c3ccncc3)ccc2O[C@@H]1CN(C)Cc1ccncc1`, -7.68%; under `COc1ccc(CN(C)C[C@@H]2Oc3ccc(NS(=O)(=O)c4ccc(OC)cc4)cc3C(=O)N([C@H](C)CO)C[C@H]2C)cc1`, 3.29%.
Then `C[C@H](CO)N1C[C@H](C)[C@H](CN(C)C(=O)Nc2ccc3c(c2)OCO3)Oc2ccc(NS(=O)(=O)c3ccc(Cl)cc3)cc2CC1=O`, with -5.11%; and `CC(C)NC(=O)Nc1ccc2c(c1)C(=O)N([C@H](C)CO)C[C@H](C)[C@@H](CN(C)Cc1ccc(C(F)(F)F)cc1)OCCCC[C@@H](C)O2`, with -27.7%.
`Cc1ccc(CN(C)C[C@@H]2OCc3cnnn3CCCC(=O)N([C@@H](C)CO)C[C@H]2C)cc1`: the activity score (inhibition) was -0.307%.
Under `C[C@@H]1CN([C@H](C)CO)C(=O)c2cc(NC(=O)Cn3cnnn3)ccc2O[C@@H]1CN(C)Cc1ccc(C(F)(F)F)cc1` stands -1.8%; under `C[C@@H]1CN([C@H](C)CO)C(=O)Cc2cc(NS(=O)(=O)c3ccc(F)cc3)ccc2O[C@@H]1CN(C)S(=O)(=O)c1ccc(F)cc1`, 47.1%.
For the molecule `C[C@H]1CN([C@@H](C)CO)C(=O)Cc2cc(NC(=O)CCCN(C)C)ccc2O[C@@H]1CN(C)Cc1ccc(-c2ccccc2)cc1`, the activity score (inhibition) is -19.2%.
Under `COc1ccc(NC(=O)Nc2ccc3c(c2)CC(=O)N([C@@H](C)CO)C[C@@H](C)[C@@H](CN(C)Cc2ccc(C(F)(F)F)cc2)O3)cc1` stands 76% (active); under `C[C@H](CO)N1C[C@H](C)[C@@H](CN(C)Cc2ccccc2)Oc2c(NC(=O)CCCCCC(=O)Nc3ccccc3N)cccc2C1=O`, 75.8% (active); under `C[C@H]1CN([C@@H](C)CO)C(=O)Cc2cc(N(C)C)ccc2O[C@@H]1CN(C)Cc1ccc(-c2ccccc2)cc1`, 68.2% (active).
As for `CC(C)NC(=O)Nc1cccc2c1O[C@H](CN(C)CC1CCCCC1)[C@H](C)CN([C@H](C)CO)C2=O`, the activity score (inhibition) is -12%.
Take `COc1ccc(NC(=O)Nc2cccc3c2O[C@H](CN(C)S(=O)(=O)c2cn(C)cn2)[C@H](C)CN([C@@H](C)CO)C3=O)cc1`: the activity score (inhibition) was -20.8%.
In the case of `C[C@@H]1CN([C@H](C)CO)C(=O)c2cccc(NC(=O)c3cnccn3)c2O[C@@H]1CN(C)Cc1ccncc1`, the activity score (inhibition) was -11.1%.
Then `C[C@H](CO)N1C[C@H](C)[C@@H](CN(C)S(=O)(=O)c2ccccc2)Oc2c(NC(=O)c3ccc(-c4nccs4)cc3)cccc2C1=O`, with 20.1%; and `CC(C)NC(=O)N(C)C[C@@H]1Oc2c(NC(=O)c3nc4ccccc4s3)cccc2C(=O)N([C@H](C)CO)C[C@H]1C`, with 47.9%; and `COc1ccc(S(=O)(=O)Nc2ccc3c(c2)C(=O)N([C@H](C)CO)C[C@H](C)[C@@H](CN(C)Cc2ccc(-c4ccccc4)cc2)O3)cc1`, with 55.9% (active).
With `COc1ccc(S(=O)(=O)Nc2ccc3c(c2)C(=O)N([C@H](C)CO)C[C@H](C)[C@H](CN(C)Cc2ccc(C(F)(F)F)cc2)O3)cc1`, the activity score (inhibition) is 24.5%.
On to `Cc1ccc(S(=O)(=O)Nc2ccc3c(c2)CC(=O)N([C@@H](C)CO)C[C@H](C)[C@H](CN(C)Cc2ccccc2)O3)cc1`, for which the activity score (inhibition) was 12.2%.
`C[C@H]1CN([C@@H](C)CO)C(=O)c2cccc(NC(=O)c3cnccn3)c2O[C@@H]1CN(C)Cc1ccc(Oc2ccccc2)cc1`: the activity score (inhibition) was 38.8%.
Under `C[C@H]1CN([C@@H](C)CO)C(=O)Cc2cc(NS(=O)(=O)c3ccc(Cl)cc3)ccc2O[C@@H]1CN(C)S(=O)(=O)c1ccccc1` stands 9.06%; under `C[C@@H]1CN([C@@H](C)CO)C(=O)c2cccc(N(C)C)c2O[C@@H]1CN(C)S(C)(=O)=O`, -23.1%; under `C[C@@H]1CN([C@@H](C)CO)C(=O)c2cccc(NC(=O)Nc3cccc4ccccc34)c2O[C@H]1CN(C)S(=O)(=O)c1ccccc1`, -9.51%.
As for `C[C@@H]1CN([C@H](C)CO)C(=O)Cc2cc(NC(=O)c3ccncc3)ccc2O[C@@H]1CN(C)Cc1ccncc1`, the activity score (inhibition) is -11.9%.
Take `C[C@@H]1CN([C@H](C)CO)C(=O)Cc2cc(NC(=O)Cc3ccccc3)ccc2O[C@H]1CN(C)Cc1ccc(Oc2ccccc2)cc1`: the activity score (inhibition) was 42.5%.
Under `COc1ccc(S(=O)(=O)Nc2ccc3c(c2)CC(=O)N([C@@H](C)CO)C[C@@H](C)[C@@H](CN(C)Cc2ccc(C(=O)Nc4ccccc4N)cc2)O3)cc1` stands 54%; under `C[C@@H]1CCCCO[C@@H](CN(C)Cc2ccc(C(F)(F)F)cc2)[C@@H](C)CN([C@H](C)CO)C(=O)c2cc(NC(=O)Nc3ccccc3)ccc2O1`, 67.7% (active).
`C[C@H](CO)N1C[C@H](C)[C@H](CN(C)Cc2ccncc2)Oc2ccc(NS(=O)(=O)c3ccc(F)cc3)cc2CC1=O`: the activity score (inhibition) was -4.01%.
Take `COc1ccc(CN(C)C[C@@H]2Oc3c(NC(=O)C4CC4)cccc3C(=O)N([C@@H](C)CO)C[C@H]2C)cc1`: the activity score (inhibition) was -27.5%.
Take `Cc1ccc(S(=O)(=O)N(C)C[C@@H]2Oc3ccc(NC(=O)Cc4ccccc4)cc3CC(=O)N([C@H](C)CO)C[C@H]2C)cc1`: the activity score (inhibition) is 4.53%.
As to `C[C@H](CO)N1C[C@H](C)[C@@H](CN(C)S(=O)(=O)c2ccc(F)cc2)Oc2ccc(NC(=O)CCC(F)(F)F)cc2C1=O`, the activity score (inhibition) was 4.98%.
With `C[C@H](CO)N1C[C@H](C)[C@H](CN(C)S(C)(=O)=O)Oc2c(NC(=O)Nc3cccc4ccccc34)cccc2C1=O`, the activity score (inhibition) was -17.4%.
Under `C[C@@H]1CN([C@@H](C)CO)C(=O)CCCn2cc(nn2)CO[C@@H]1CN(C)Cc1cccc(O)c1` stands -17.1%.
Then `C[C@H]1CN([C@@H](C)CO)C(=O)Cc2cc(NS(=O)(=O)c3cccs3)ccc2O[C@@H]1CN(C)Cc1ccc(Oc2ccccc2)cc1`, with 42.4%; and `C[C@H](CO)N1C[C@H](C)[C@@H](CN(C)Cc2ccc(C(=O)Nc3ccccc3N)cc2)Oc2c(NC(=O)c3ccc(-c4nccs4)cc3)cccc2C1=O`, with 64% (active); and `COc1ccc(CN(C)C[C@@H]2Oc3ccc(NC(=O)c4ccncc4)cc3CC(=O)N([C@H](C)CO)C[C@H]2C)cc1`, with -3.55%.
Under `Cc1ccc(S(=O)(=O)N(C)C[C@@H]2Oc3c(NC(=O)c4nc5ccccc5s4)cccc3C(=O)N([C@H](C)CO)C[C@@H]2C)cc1` stands 81.1% (active); under `C[C@H]1CN([C@@H](C)CO)C(=O)Cc2cc(NC(=O)C3CC3)ccc2O[C@@H]1CN(C)C(=O)NC1CCCCC1`, -11%; under `C[C@H]1CN([C@@H](C)CO)C(=O)c2cccc(NC(=O)CCCCCC(=O)Nc3ccccc3N)c2O[C@@H]1CN(C)S(=O)(=O)c1cn(C)cn1`, -40.6%.
Turning to `Cc1noc(C)c1NC(=O)N(C)C[C@H]1Oc2ccc(NC(=O)Nc3ccc(C(F)(F)F)cc3)cc2CC(=O)N([C@@H](C)CO)C[C@@H]1C`, the activity score (inhibition) is -4.63%.
`C[C@@H]1CN([C@@H](C)CO)C(=O)c2cccc(NC(=O)c3ccc(-c4nccs4)cc3)c2O[C@@H]1CN(C)Cc1ccncc1`: the activity score (inhibition) is 20.7%.
Then `C[C@H](CO)N1C[C@H](C)[C@@H](CN(C)Cc2ccc(C(F)(F)F)cc2)Oc2c(NC(=O)NC3CCCCC3)cccc2C1=O`, with 78.1% (active).
